ERAP1 inh = inhibitors of human ERAP1 aminopeptidase; Q9NZ08; recombinant ERAP1, Leu-AMC fluorescence, 60 min; inhibition, % at 10.7 µM; actives 0.15% (n = 340,000); AID 652197;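 active means mean replicate inhibition of at least 30%, or all replicates individually reaching that 30% level; inactive means mean below 30% and not every replicate reaching it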;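 further: 0% = neutral control wells and 100% = L-leucinethiol positive control wells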
Target sequence (Q9NZ08 whole entry, looked up): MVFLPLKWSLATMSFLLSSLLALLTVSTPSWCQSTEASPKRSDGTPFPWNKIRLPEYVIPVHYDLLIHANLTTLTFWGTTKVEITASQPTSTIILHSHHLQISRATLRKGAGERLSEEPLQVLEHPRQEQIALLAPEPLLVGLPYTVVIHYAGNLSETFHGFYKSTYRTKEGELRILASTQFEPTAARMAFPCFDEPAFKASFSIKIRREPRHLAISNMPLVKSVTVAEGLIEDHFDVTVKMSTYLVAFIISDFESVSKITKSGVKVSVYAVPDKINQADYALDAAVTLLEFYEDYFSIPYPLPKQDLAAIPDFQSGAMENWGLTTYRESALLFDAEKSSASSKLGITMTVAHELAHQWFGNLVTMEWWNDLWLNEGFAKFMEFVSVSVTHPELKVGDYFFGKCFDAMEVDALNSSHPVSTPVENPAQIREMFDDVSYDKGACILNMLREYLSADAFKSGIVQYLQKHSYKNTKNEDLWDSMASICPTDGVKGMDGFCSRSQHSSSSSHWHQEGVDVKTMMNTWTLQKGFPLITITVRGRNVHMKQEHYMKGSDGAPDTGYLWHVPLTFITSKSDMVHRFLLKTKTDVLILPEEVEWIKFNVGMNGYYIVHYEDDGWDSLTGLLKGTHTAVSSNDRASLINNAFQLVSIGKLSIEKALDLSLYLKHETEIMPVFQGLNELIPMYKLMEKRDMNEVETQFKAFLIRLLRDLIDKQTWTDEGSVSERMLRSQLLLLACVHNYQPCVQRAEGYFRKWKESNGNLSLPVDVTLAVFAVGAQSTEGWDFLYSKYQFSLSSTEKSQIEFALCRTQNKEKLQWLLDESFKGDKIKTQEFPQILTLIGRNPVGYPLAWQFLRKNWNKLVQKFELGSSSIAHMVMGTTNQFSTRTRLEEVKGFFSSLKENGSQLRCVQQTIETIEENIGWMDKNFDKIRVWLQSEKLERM
RAD52 inh = blocks human RAD52 DNA annealing. P43351. inhibition, % at 18.7 µM. actives 0.46% (n = 360,000). recombinant RAD52 DNA annealing, FRET fluorescence. AID 651710;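 active means every replicate showing at least 50% inhibition; inconclusive means mean inhibition at least 50% but not in every replicate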
DENV2 CPE = protects cells from dengue virus 2 cytopathic effect; DENV2-infected cells, cytopathic effect rescue, plate reader; CPE inhibition, % at 9.99 µM; actives 1.7% (n = 350,000); AID 651640; in the data active means CPE inhibition above about 20%, passing the limit was not always enough; inconclusive means no clear call, values can overlap the other calls; tested in BHK-21 cells;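 further: 0% = median of neutral control wells and 100% = median of positive control wells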
MLL AF4-AF9 inh = blocks AF4 peptide binding to human AF9 | P42568 | AlphaScreen, biotin-AF4 peptide binding to FLAG-AF9 | inhibition, % at 10 µM | actives 0.47% (n = 350,000);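 active means every replicate reaching a set inhibition limit, whatever the replicate mean, cut at about 25% in these data; inconclusive means mean inhibition reaches that limit but some replicates miss it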;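 further: 0% = plate neutral control median and 100% = total signal loss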
FGF22 binding = binders of recombinant human FGF22 by thermal shift. Q9HCT0. SYPRO orange fluorescence; percent of sucrose octasulfate shift, DMSO zero. activity (Tm shift, normalised), % at 9.99 µM. actives 1.5% (n = 340,000). AID 651658;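 active means mean Tm shift, scaled 0 neutral to 100 positive control, at about 1.3% or above, every replicate too, limit read from the data; inconclusive means no clear call, values can overlap the other calls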
* hit, by the source's call; ? = inconclusive; · = no result shown. Most compounds without a hit are left out; they make up all but 4% or so of the library.

SMILES	ERAP1 inh	RAD52 inh	DENV2 CPE	MLL AF4-AF9 inh	FGF22 binding
O=S(=O)(c1cccs1)N1CCN(c2ccnc3cc(Cl)ccc23)CC1	3	-11	64*	2	0
CN1C(=O)c2cc(NC(=O)c3cccs3)ccc2OC[C@H]2O[C@H](CC(=O)NCC(F)(F)F)CC[C@@H]21	2	4	-7	-1	·
O=C(C[C@@H]1CC[C@H](NC(=O)Nc2ccc3c(c2)OCO3)[C@@H](CO)O1)NCc1ccccc1	1	2	0	-3	0
COc1cccc(N=C(N)N)c1	-1	-11	-3	-1	43*
O=C(N/N=C/c1ccc([N+](=O)[O-])cc1)c1ccc(COc2ccccc2-c2ccccc2)cc1	2	-9	-9	1	44*
O=C(NCC[C@H]1CC[C@@H](NC(=O)c2cccnc2)[C@H](CO)O1)Nc1ccc(C(F)(F)F)cc1	4	5	-9	13	0
CN(C)C(=O)c1ccc(-c2ccc3c(c2)[C@H]2[C@H](CCN2C(=O)C2CCCCC2)[C@H](CO)N3C)cc1	-1	-5	10	5	0
C[C@@H]1CCCCO[C@@H](CN(C)Cc2ccc(C(=O)O)cc2)[C@@H](C)CN([C@H](C)CO)C(=O)c2cc(NC(=O)c3ccncc3)ccc2O1	4	76*	15	-13	0
CN(C)C(=O)C[C@@H]1C=C[C@@H](NC(=O)C2CCOCC2)[C@H](CO)O1	3	10	11	-3	·
O=C(Nc1cccc(N2C(=O)C=CC2=O)c1)c1cccs1	33*	-13	10	9	0
COc1ccc2oc(C(=O)OCC(=O)N3CC(C)CC(C)C3)c(C)c2c1 (stereo not drawn)	1	-7	14	-24	-1
Cc1ccc2nc3n(c(=O)c2c1)-c1ccc(Cl)cc1C(=O)NC3CC(C)C (stereo not drawn)	-3	-22	77*	5	0
CCOC(=O)N/N=C(\CCC(=O)O)c1cccs1	-1	0	15	?	0
CCOC(=O)N1C=CC=C[C@@H]2[C@@H](N3C(=O)c4ccccc4C3=O)C(=O)N21	1	-6	63*	1	0
C[C@@H]1CN([C@@H](C)CO)C(=O)c2cc(NC(=O)Nc3ccc4c(c3)OCO4)ccc2O[C@@H](C)CCCCO[C@H]1CN(C)CC1CCCCC1	-8	37	-6	-13	1.4*
CC(C)Oc1ccccc1OC1(C)CCN(Cc2ccc(OC(F)(F)F)cc2)C1 (stereo not drawn)	3	-9	42*	-2	0
COc1ccc(S(=O)(=O)N(C)C[C@H]2OCCCC[C@H](C)Oc3ccc(NC(=O)c4ccccc4)cc3C(=O)N([C@H](C)CO)C[C@H]2C)cc1	-4	-64	8	-3	1
Cc1noc(C)c1NC(=O)N(C)C[C@H]1Oc2ccc(NS(=O)(=O)c3cccs3)cc2C(=O)N([C@@H](C)CO)C[C@@H]1C	1	-7	38*	-11	0
CCCCCCCCCCC(C(=O)O)C1(C(=O)O)CCC(=O)O1 (stereo not drawn)	38*	-17	1	-2	0
C[C@H]1CCCCO[C@H](CN(C)C(=O)Nc2cccc3ccccc23)[C@@H](C)CN([C@@H](C)CO)C(=O)c2cc(NS(=O)(=O)c3cn(C)cn3)ccc2O1	·	·	-13	·	0
COC(=O)c1cc(C#N)c(OC)nc1C	2	-16	-12	-2	43*
C[C@@H](NC(=O)c1ncn(C)c1C(=O)N[C@H](C)c1ccccc1)c1ccccc1	-7	-21	90*	-1	0
O=C(O)c1ccc(N2C(=O)Nc3ccccc3N2O)cc1	-3	-22	-3	-2	0
COc1ccc2c3c(n(C)c2c1)[C@@H](CO)N(C(=O)c1cccnc1)CC31CCN(S(=O)(=O)c2ccccc2)CC1	·	·	39*	1	0
COc1ccc(CN(C)C[C@@H]2Oc3c(NC(=O)c4cc(C)nn4C)cccc3C(=O)N([C@H](C)CO)C[C@H]2C)cc1	-4	0	27*	1	0
SMILES	ERAP1 inh	RAD52 inh	DENV2 CPE	MLL AF4-AF9 inh	FGF22 binding
Cc1cc(/C=C2/NC(=O)NC2=O)c(C)n1-c1ccc(N2CCOCC2)cc1	0	-5	7	7	43*
COc1ccccc1CNC(=O)C[C@@H]1C[C@@H]2c3cc(NC(=O)NC4CCCC4)ccc3O[C@@H]2[C@@H](CO)O1	-3	5	3	-1	-1
OC[C@@H]1[C@@H](c2ccccc2)C2(CN(Cc3cccnc3)C2)N1Cc1ccncc1	1	-27	2	26*	0
CC(=O)N1N=C(c2cccc(NS(C)(=O)=O)c2)CC1c1cccs1 (stereo not drawn)	-5	-3	0	-1	0
COc1ccc2c3c([nH]c2c1)[C@@H](CO)N(C(=O)c1cccnc1)CC31CCN(C(=O)NC(C)C)CC1	·	·	-12	1	0
COc1ccc([C@@H]2[C@@H]3C(=O)N(C(C)(C)C)C(=O)[C@@H]3[C@]3(Cc4ccc(Cl)cc4)C(=O)N(c4cccc(C)c4)C(=O)N23)cc1	3	-9	5	2	1.3*
COc1cccc(-c2ccc(C3[C@@H]4CN(S(=O)(=O)c5ccccc5)C[C@H]3N4)cc2)c1 (stereo partly drawn)	6	47	-1	3	·
CN(C)C(=O)c1ccc(-c2ccc3c(c2)[C@@H]2[C@@H](CCN2C(=O)c2cnccn2)[C@H](CO)N3)cc1	-1	-16	-4	-2	0
COc1ccc2c3c(n(C)c2c1)[C@@H](CO)N(C(=O)C1CCC1)CC31CCN(Cc2cccc(F)c2)CC1	-1	10	-3	29*	0
Cc1ccccc1S(=O)(=O)N1[C@H](C#N)[C@H](c2ccc(C#CC3CCCC3)cc2)[C@H]1CO	-2	-59	4	0	·
O=[N+]([O-])c1ccc(NN=Cc2cccc([N+](=O)[O-])c2)cc1	6	-2	·	-1	0
CCn1c(C)c(C)c2cc(C(=O)NCCCN3CCCCCC3)ccc21	-3	-21	-1	29*	0
Cc1noc(C)c1NC(=O)Nc1ccc2c(c1)C(=O)N([C@H](C)CO)C[C@H](C)[C@H](CN(C)C(=O)c1ccccc1)OCCCC[C@@H](C)O2	-2	·	-2	0	-1
Cc1nc2cc(NC(=O)CS(=O)(=O)c3ccccc3)ccc2s1	-3	3	0	-1	0
Cc1c(O)ccc2cc(S(=O)(=O)c3ccccc3)c(=O)oc12	132*	-17	-7	-2	0
COc1cccc(C(=O)NCC(=O)N/N=C/c2cccc(OC(=O)c3ccc([N+](=O)[O-])cc3)c2)c1	-3	-11	-1	-1	43*
O=C(c1cccnc1)N1CCCCN2[C@H](C1)[C@H](c1ccc(C#Cc3ccccn3)cc1)[C@@H]2CO	1	-81	-1	25*	0

Compound activity from PubChem.
